Records with an inconclusive call do not appear. Where a call stands in place of a potency, no number is given. The source made the active and inactive calls. Calls follow the shape of the dose curve; as a rule, active = well fitted inhibition curve with a large enough effect; inconclusive = small, poorly fitted or top-dose-only effect; inactive = no such curve, though single readings can be large or run the other way.

The first assay concerns Zika virus NS2B-NS3 protease (unlinked complex). Put plainly: Primary screen GU Rhodamine qHTS for Zika virus inhibitors: Unlinked NS2B-NS3 protease assay (AID 1347159). Also: nearly all actives have a fitted effect of over 60% in size. The conditions noted are these: Recombinant ZIKV NS2B-NS3 protease, Rhodamine110 substrate fluorescence; series mostly up to 107 µM. In outline: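 Unlinked NS2B/NS3, 25 nM; Rhod110 peptide, 1.5 microM; compounds, up to 114 microM. Reaction run 15 min at RT in 10 mM Tris-HCl pH 8.0, 0.01% Tween 20; kinetic fluorescence change fitted with a 4-parameter Hill model.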
Background: qHTS replaces the single test concentration by a dilution series.
With `C[C@@H]1O[C@@H](OC2C(CO)OC(OCC3OC(OC(=O)[C@]45CCC(C)(C)CC4C4=CCC6[C@@]7(C)CC[C@@H](O)[C@](C)(C(=O)O)C7CC[C@@]6(C)[C@]4(C)CC5)C(O)C(O)C3O)C(O)C2O)[C@H](O)[C@H](O)[C@H]1O` (stereo not given in full), the Potency result was “inactive”.

Consider `COCCN1CCC(C(=O)NO)(S(=O)(=O)c2ccc(Oc3ccc(OC(F)(F)F)cc3)cc2)CC1`, for which the Potency entry is “inactive”.

`CC1=C(C(=O)OC2OC(COC3OC(CO)C(O)C(O)C3O)C(O)C(O)C2O)C(C)(C)CCC1` (stereo not given): the Potency entry is “inactive”.

For the compound `CC(C)(CC(=O)N1CCCC1)NCC(=O)N1C[C@@H](F)C[C@H]1C#N`, the Potency result was “inactive”.

With `CC1=CC[C@@]2(C)CC[C@@](O)(C(C)C)[C@@H]2[C@@H](O)C1`, the Potency entry was “inactive”.

As to `CCCC/C=C\CCCCCc1cc(=O)c2ccccc2n1C`, the Potency result is “inactive”.

In the case of `CCc1cccc2c3c([nH]c12)[C@@](CC)(CC(=O)O)OCC3`, the Potency entry was “inactive”.

As for `COc1ccc(O[C@@H]2O[C@H](CO)[C@@H](O)[C@H](O)[C@H]2O)cc1OC`, the Potency entry was “inactive”.

Turning to `CC1(C)CC[C@]2(C(=O)O[C@@H]3O[C@H](CO)[C@@H](O)[C@H](O)[C@H]3O)CC[C@]3(C)C(=CCC4[C@@]5(C)CC[C@H](OC6OC(C(=O)O)C(OC7OC(CO)C(O)C(O)C7O)C(O)C6O)C(C)(C)C5CC[C@]43C)C2C1` (stereo not given in full), the Potency entry was “inactive”.

In the case of `C/C(CO)=C1/CCC23COC(C2)C(O)(C(=O)O)CCC13` (stereo not given), the Potency entry is “inactive”.

In the case of `CC(O)C(O)/C=C/C=C/C(=O)O[C@@H]1C=C(C(=O)O)[C@](O)(CO)[C@@]2(C)CCCC(C)(C)[C@H]12` (stereo not given in full), the Potency entry is “inactive”.

In the case of `CC(C)NC(=O)c1ccc(C#Cc2ccncc2)cn1`, the Potency entry is “inactive”.

The subject of a further assay is Zika virus NS2B-NS3 protease (linked construct). Put plainly: Primary screen NINDS Rhodamine qHTS for Zika virus inhibitors (AID 1347160). Also: nearly all actives have a fitted effect of over 55% in size. The conditions noted are these: purified NS2B-NS3 protease, Rhodamine110 substrate fluorescence; series mostly up to 33.1 µM. In outline:
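Single-chain NS2B-NS3 protease, 25 nM, pH 8.0; compounds preincubated 15 min. Activity: Rhodamine110 release from 1.5 microM substrate over 15 min, room temperature, data fitted to 4-parameter Hill.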
Consider `C/C=C(\C)C(=O)O[C@H]1C=CC(=O)O[C@H]1/C=C/[C@H](O)[C@@H](C)O`, for which the Potency entry is “inactive”.

Consider `COc1c(C)c(OCC=C(C)C)cc2c1CNC2=O`, for which the Potency result was “inactive”.

Consider `COc1c(C)c(OCC(O)C(C)(C)O)cc2c1CNC2=O` (stereo not given), for which the Potency result is “inactive”.

Turning to `Oc1ccccc1-c1cc(-c2ccccc2F)[nH]n1`, the Potency result is “inactive”.

With `CNC(=O)c1ccc2c(c1)CCO[C@H]2CCN1CCN(c2ccc(C(N)=O)cc2)CC1`, the Potency result was “inactive”.

For `CC(C)C1NC(=O)C2CCCN2C1=O` (stereo not given), the Potency result was “inactive”.

Take `CC(=O)OC1CC(C(C)(C)O)OC2CCC3(C)OC4=C(C(=O)C=C5C(C)C(OC(C)=O)C6(C)C(C)OC546)C(O)C3C12C` (stereo not given): the Potency result is “inactive”.

On to `C=C[C@@](C)(CCC=C(C)C)O[C@@H]1O[C@H](CO[C@@H]2OC[C@H](O)[C@H](O)[C@H]2O)[C@@H](O)[C@H](O)[C@H]1O`, for which the Potency result was “inactive”.

Consider `O=C(/C=C/c1ccc(O)cc1)OCC1OC(O)C(OC2OC(CO)C(O)C(O)C2O)C(O)C1O` (stereo not given), for which the Potency entry is “inactive”.

As to `COC(=O)C1=COC(OC2OC(CO)C(O)C(O)C2O)C2C(C)C(OC(=O)/C=C/c3ccc(O)cc3)C(O)C12` (stereo not given), the Potency entry is “inactive”.

For `O=C(O)c1ccc(NC(=O)[C@H](CC2CCCC2)n2cnc(C(F)(F)F)c2)nc1`, the Potency entry was “inactive”.

For `C[C@@H]1O[C@@H](O[C@H]2[C@@H]3C=CO[C@@H](O[C@@H]4O[C@H](CO)[C@@H](O)[C@H](O)[C@H]4O)[C@@H]3[C@@]3(CO)O[C@@H]23)[C@H](O)[C@H](O)[C@H]1OC(=O)/C=C/c1ccc(O)cc1`, the Potency entry was “inactive”.

`CCCCNc1nc(N)c2[nH]c(=O)n(Cc3ccc(OCCN(C)C)nc3)c2n1`: the Potency entry is “inactive”.

Consider `CC1=C(CO)CC(C(C)C2CCC3C4CC=C5CC(OC6OC(COC7OC(CO)C(O)C(O)C7O)C(O)C(O)C6O)CC(O)C5(C)C4CCC23C)OC1=O` (stereo not given), for which the Potency result is “inactive”.

For the compound `Cc1cc(-c2nncc3c(C(C)(C)C)c(OCc4ncnn4C)nn23)no1`, the Potency result was “inactive”.

On to `C[C@@H]1CC[C@]2(C(=O)O[C@@H]3O[C@H](CO[C@@H]4O[C@H](CO)[C@@H](O[C@@H]5O[C@@H](C)[C@H](O)[C@@H](O)[C@H]5O)[C@H](O)[C@H]4O)[C@@H](O)[C@H](O)[C@H]3O)CC[C@]3(C)C(=CCC4[C@@]5(C)C[C@@H](O)[C@H](O)[C@@](C)(CO)C5CC[C@]43C)C2[C@H]1C` (stereo not given in full), for which the Potency result was “inactive”.

As for `CC(=O)OCC1OC(O[C@H]2CC[C@]34C[C@]35CC(O)[C@]3(C)[C@@H]([C@H](C)CC/C=C(\C)C(=O)O)C(O)C[C@@]3(C)C5CC[C@H]4C2(C)C)C(O)C(O)C1OC1OCC(O)C(O)C1O` (stereo not given in full), the Potency result was “inactive”.

Take `CC(C)(O)[C@@H]1CC[C@]2(CO)[C@@H](O)CC[C@](C)(O)[C@H]2[C@@H]1O[C@@H]1O[C@H](CO)[C@@H](O)[C@H](O)[C@H]1O`: the Potency result was “inactive”.

In the case of `CCC(C)C(N)C(=O)NCCN1CCOCC1` (stereo not given), the Potency result is “inactive”.

For `C[C@@H]1O[C@@H](O[C@H]2[C@H](OC(=O)[C@]34CCC(C)(C)C[C@H]3C3=CCC5[C@@]6(C)CC[C@H](O[C@@H]7O[C@H](CO[C@@H]8OC[C@H](O)[C@H](O)[C@H]8O[C@@H]8OC[C@@H](O)[C@H](O)[C@H]8O)[C@@H](O)[C@H](O)[C@H]7O)C(C)(C)C6CC[C@@]5(C)[C@]3(C)C[C@H]4O)O[C@H](CO)[C@@H](O)[C@@H]2O)[C@H](O[C@@H]2O[C@H](CO)[C@@H](O)[C@H](O)[C@H]2O)[C@H](O)[C@H]1O[C@@H]1OC[C@@H](O)[C@H](O[C@@H]2OC[C@@H](O)[C@H](O)[C@H]2O)[C@H]1O` (stereo not given in full), the Potency entry was “inactive”.

`CC(=O)OC[C@]12[C@H](OC(C)=O)[C@H](OC(=O)c3ccccc3)[C@@H]3[C@@H](OC(C)=O)[C@]1(OC3(C)C)[C@H](C)C[C@H](OC(=O)c1ccccc1)[C@@H]2OC(=O)c1ccccc1`: the Potency result is “inactive”.

With `CC(=O)/C=C/C1(O)C(C)(C)CC(O)CC1(C)O` (stereo not given), the Potency entry is “inactive”.

For `OC[C@@]1(O)CO[C@H](OC[C@H]2O[C@@H](OCCc3ccccc3)[C@H](O)[C@@H](O)[C@@H]2O)[C@@H]1O`, the Potency entry is “inactive”.

As for `CC(C)CC[C@@H](O)[C@](C)(O)[C@H]1CC[C@@]2(O)C3=CC(=O)[C@@H]4C[C@@H](O)[C@@H](O)C[C@]4(C)[C@H]3CC[C@]12C`, the Potency entry was “inactive”.

With `O=C(/C=C/c1ccc(O)cc1)O[C@H]1[C@H](OC2CCCCC2O)O[C@H](CO)[C@@H](O)[C@@H]1O` (stereo not given in full), the Potency entry is “inactive”.

As for `Cc1c(NC(=O)N2CCOCC2)ccc2c1c1ccccc1n2C(C)C`, the Potency result was “inactive”.

On to `C[C@@H]1O[C@@H](OC2C(CO)OC(OCC3OC(OC(=O)[C@]45CCC(C)(C)CC4C4=CCC6[C@@]7(C)CC[C@@H](O)[C@](C)(C(=O)O)C7CC[C@@]6(C)[C@]4(C)CC5)C(O)C(O)C3O)C(O)C2O)[C@H](O)[C@H](O)[C@H]1O` (stereo not given in full), for which the Potency entry is “inactive”.

For `COCCN1CCC(C(=O)NO)(S(=O)(=O)c2ccc(Oc3ccc(OC(F)(F)F)cc3)cc2)CC1`, the Potency entry is “inactive”.

Take `CC1=C(C(=O)OC2OC(COC3OC(CO)C(O)C(O)C3O)C(O)C(O)C2O)C(C)(C)CCC1` (stereo not given): the Potency entry was “inactive”.

`CC(C)(CC(=O)N1CCCC1)NCC(=O)N1C[C@@H](F)C[C@H]1C#N`: the Potency result was “inactive”.

As for `CC1=CC[C@@]2(C)CC[C@@](O)(C(C)C)[C@@H]2[C@@H](O)C1`, the Potency entry was “inactive”.

`CCCC/C=C\CCCCCc1cc(=O)c2ccccc2n1C`: the Potency result was “inactive”.

On to `CCc1cccc2c3c([nH]c12)[C@@](CC)(CC(=O)O)OCC3`, for which the Potency entry is “inactive”.

Turning to `COc1ccc(O[C@@H]2O[C@H](CO)[C@@H](O)[C@H](O)[C@H]2O)cc1OC`, the Potency entry is “inactive”.

In the case of `CC1(C)CC[C@]2(C(=O)O[C@@H]3O[C@H](CO)[C@@H](O)[C@H](O)[C@H]3O)CC[C@]3(C)C(=CCC4[C@@]5(C)CC[C@H](OC6OC(C(=O)O)C(OC7OC(CO)C(O)C(O)C7O)C(O)C6O)C(C)(C)C5CC[C@]43C)C2C1` (stereo not given in full), the Potency result was “inactive”.

Regarding `C/C(CO)=C1/CCC23COC(C2)C(O)(C(=O)O)CCC13` (stereo not given), the Potency result was “inactive”.

As to `CC(O)C(O)/C=C/C=C/C(=O)O[C@@H]1C=C(C(=O)O)[C@](O)(CO)[C@@]2(C)CCCC(C)(C)[C@H]12` (stereo not given in full), the Potency result is “inactive”.

For the compound `CC(C)NC(=O)c1ccc(C#Cc2ccncc2)cn1`, the Potency entry is “inactive”.

The values are drawn from PubChem BioAssay (NCATS).
